Measured values: article PMC5540273 (PLoS ONE, 2017)

Legend:
Conditions in all cases: concentration: 1 μM, replicates: in singlicate; n = 1
MET = tested on: MET
MINK = tested on: T1, MINK
T1 construct: gene MINK1

MKK7 = tested on: MKK7
MKNK1 = tested on: MKNK1
MKNK2 = tested on: MKNK2
MLCK = tested on: T2, MLCK
T2 construct: gene MYLK3

MLK1 = tested on: T3, MLK1
T3 construct: gene MAP3K9

MLK2 = tested on: MLK2
MLK3 = tested on: MLK3
MRCKA = tested on: MRCKA
MRCKB = tested on: T4, MRCKB
T4 construct: gene CDC42BPB

MST1R = tested on: MST1R
MST1 = tested on: T5, MST1
T5 construct: gene STK4

MST2 = tested on: T6, MST2
T6 construct: gene STK3

MST3 = tested on: T7, MST3
T7 construct: gene STK24

MST4 = tested on: MST4
MTOR = tested on: MTOR
MUSK = tested on: MUSK
MYLK2 = tested on: MYLK2
MYLK4 = tested on: MYLK4
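Note: KINOMEscan kinase panel screen.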

For `COc1cc(Nc2ccnc3ccc(C(F)(F)F)cc23)cc(OC)c1OC` [GW577382], which “%Inh” value (MET) is on record?
Its value is 0%.

What about the “%Inh” value (MINK) of the same compound?
Its value is 17%.

What about the “%Inh” value (MKK7) of the same compound?
The value was 0%.

And the “%Inh” value (MKNK1)?
Its value is 29%.

And the “%Inh” value (MKNK2)?
The value was 9%.

And the “%Inh” value (MLCK)?
The value was 0%.

What about the “%Inh” value (MLK1) of the same compound?
Its value is 3%.

What about the “%Inh” value (MLK2) of the same compound?
Its value is 31%.

What about the “%Inh” value (MLK3) of the same compound?
Its value is 23%.

And the “%Inh” value (MRCKA)?
Its value is 22%.

What about the “%Inh” value (MRCKB) of the same compound?
The value was 6%.

And the “%Inh” value (MST1R)?
Its value is 34%.

And the “%Inh” value (MST1)?
The value was 13%.

What about the “%Inh” value (MST2) of the same compound?
The value was 5%.

What about the “%Inh” value (MST3) of the same compound?
Its value is 4%.

And the “%Inh” value (MST4)?
The value was 0%.

And the “%Inh” value (MTOR)?
Its value is 21%.

And the “%Inh” value (MUSK)?
The value was 8%.

And the “%Inh” value (MYLK2)?
The value was 4%.

What about the “%Inh” value (MYLK4) of the same compound?
Its value is 10%.

What does the source list for `COC(=O)c1c(-c2ccccc2)c2cc(C)ccc2c(=O)n1Cc1ccccc1`?
%Inh (MET): 0%; %Inh (MINK): 0%; %Inh (MKK7): 0%; %Inh (MKNK1): 0%; %Inh (MKNK2): 0%; %Inh (MLCK): 0%; %Inh (MLK1): 0%; %Inh (MLK2): 0%; %Inh (MLK3): 0%; %Inh (MRCKA): 0%; %Inh (MRCKB): 0%; %Inh (MST1R): 31%; %Inh (MST1): 0%; %Inh (MST2): 21%; %Inh (MST3): 0%; %Inh (MST4): 0%; %Inh (MTOR): 0%; %Inh (MUSK): 12%; %Inh (MYLK2): 0%; %Inh (MYLK4): 0%

For `COC(=O)c1c(-c2ccccc2)c2cc(Br)ccc2c(=O)n1Cc1ccc(S(C)(=O)=O)cc1`, which “%Inh” value (MET) is on record?
The value was 2%.

And the “%Inh” value (MINK)?
Its value is 10%.

And the “%Inh” value (MKK7)?
The value was 19%.

And the “%Inh” value (MKNK1)?
The value was 8%.

And the “%Inh” value (MKNK2)?
The value was 0%.

What about the “%Inh” value (MLCK) of the same compound?
The value was 3%.

And the “%Inh” value (MLK1)?
The value was 1%.

And the “%Inh” value (MLK2)?
The value was 0%.

What about the “%Inh” value (MLK3) of the same compound?
The value was 0%.

And the “%Inh” value (MRCKA)?
The value was 0%.

And the “%Inh” value (MRCKB)?
Its value is 0%.

What about the “%Inh” value (MST1R) of the same compound?
The value was 43%.

And the “%Inh” value (MST1)?
The value was 10%.

What about the “%Inh” value (MST2) of the same compound?
The value was 32%.

What about the “%Inh” value (MST3) of the same compound?
The value was 5%.

What about the “%Inh” value (MST4) of the same compound?
Its value is 0%.

And the “%Inh” value (MTOR)?
Its value is 28%.

And the “%Inh” value (MUSK)?
The value was 7%.

And the “%Inh” value (MYLK2)?
The value was 0%.

What about the “%Inh” value (MYLK4) of the same compound?
Its value is 2%.

What does the source list for `Cc1ccc(Oc2ccc(Nc3ncnc4cc[nH]c34)cc2C)cn1`?
%Inh (MET): 4%; %Inh (MINK): 10%; %Inh (MKK7): 0%; %Inh (MKNK1): 34%; %Inh (MKNK2): 41%; %Inh (MLCK): 0%; %Inh (MLK1): 5%; %Inh (MLK2): 19%; %Inh (MLK3): 1%; %Inh (MRCKA): 0%; %Inh (MRCKB): 0%; %Inh (MST1R): 35%; %Inh (MST1): 0%; %Inh (MST2): 15%; %Inh (MST3): 3%; %Inh (MST4): 0%; %Inh (MTOR): 0%; %Inh (MUSK): 0%; %Inh (MYLK2): 18%; %Inh (MYLK4): 19%

What does the source list for `O=C(NCc1cccs1)c1cc(C(=O)c2c(Cl)cccc2Cl)c[nH]1` [GW823670]?
%Inh (MET): 5%; %Inh (MINK): 0%; %Inh (MKK7): 0%; %Inh (MKNK1): 0%; %Inh (MKNK2): 0%; %Inh (MLCK): 0%; %Inh (MLK1): 10%; %Inh (MLK2): 13%; %Inh (MLK3): 0%; %Inh (MRCKA): 0%; %Inh (MRCKB): 0%; %Inh (MST1R): 0%; %Inh (MST1): 15%; %Inh (MST2): 0%; %Inh (MST3): 0%; %Inh (MST4): 0%; %Inh (MTOR): 0%; %Inh (MUSK): 2%; %Inh (MYLK2): 0%; %Inh (MYLK4): 4%

For `CCCC(=O)Nc1n[nH]c2ncc(-c3cccc4ccccc34)cc12` [SB-642057], which “%Inh” value (MET) is on record?
Its value is 0%.

What about the “%Inh” value (MINK) of the same compound?
Its value is 21%.

What about the “%Inh” value (MKK7) of the same compound?
The value was 0%.

What about the “%Inh” value (MKNK1) of the same compound?
The value was 10%.

What about the “%Inh” value (MKNK2) of the same compound?
The value was 7%.

And the “%Inh” value (MLCK)?
Its value is 0%.

What about the “%Inh” value (MLK1) of the same compound?
Its value is 0%.

And the “%Inh” value (MLK2)?
Its value is 0%.

And the “%Inh” value (MLK3)?
The value was 0%.

What about the “%Inh” value (MRCKA) of the same compound?
The value was 9%.

And the “%Inh” value (MRCKB)?
Its value is 17%.

And the “%Inh” value (MST1R)?
The value was 18%.

And the “%Inh” value (MST1)?
The value was 5%.

And the “%Inh” value (MST2)?
The value was 0%.

What about the “%Inh” value (MST3) of the same compound?
The value was 6%.

And the “%Inh” value (MST4)?
The value was 0%.

And the “%Inh” value (MTOR)?
Its value is 17%.

What about the “%Inh” value (MUSK) of the same compound?
The value was 11%.

And the “%Inh” value (MYLK2)?
Its value is 9%.

And the “%Inh” value (MYLK4)?
The value was 0%.

Which “%Inh” value (MET) does the source give for `CCS(=O)(=O)c1ccc(OC)c(Nc2ncc(-c3ccc(F)cc3)o2)c1.Cl` [GW591947] here?
The value was 0%.

And the “%Inh” value (MINK)?
The value was 0%.

And the “%Inh” value (MKK7)?
The value was 0%.

What about the “%Inh” value (MKNK1) of the same compound?
Its value is 0%.

What about the “%Inh” value (MKNK2) of the same compound?
The value was 0%.

What about the “%Inh” value (MLCK) of the same compound?
Its value is 0%.

And the “%Inh” value (MLK1)?
The value was 0%.

And the “%Inh” value (MLK2)?
The value was 0%.

What about the “%Inh” value (MLK3) of the same compound?
Its value is 6%.

And the “%Inh” value (MRCKA)?
The value was 10%.

And the “%Inh” value (MRCKB)?
The value was 0%.

And the “%Inh” value (MST1R)?
Its value is 33%.

And the “%Inh” value (MST1)?
Its value is 0%.

And the “%Inh” value (MST2)?
Its value is 2%.

What about the “%Inh” value (MST3) of the same compound?
Its value is 0%.

And the “%Inh” value (MST4)?
The value was 0%.

What about the “%Inh” value (MTOR) of the same compound?
Its value is 5%.

What about the “%Inh” value (MUSK) of the same compound?
Its value is 2%.

What about the “%Inh” value (MYLK2) of the same compound?
Its value is 2%.

And the “%Inh” value (MYLK4)?
Its value is 0%.
